High-throughput results (PubChem BioAssay)
Most compounds without a hit are left out; they make up all but 7.3% or so of the library.
Rab9 promoter act: Rab9 promoter activation | Potency, µM (doses to about 9.22 µM), inactives show at the highest dose activation, negative = inhibition, hits mostly activators | Huh7 Rab9 promoter-luciferase reporter, luminescence, 24 h | AID 485297 | 2.8% of 320,000 active; further: % of control where 0% means no effect; nearly all actives have a fitted effect of over 60% in size
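Measured in stably transfected Huh7 cells bearing a Rab9 promoter–luciferase construct: 24 h compound treatment at 37 °C, followed by luminescence detection.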
SMN2 splice up: SMN2 splice variant enhancement; HEK293 SMN2-luciferase splicing reporter, luminescence, 30-36 h; Potency, µM (highest dose often 46.1 µM), without a hit: at the top dose activity change, positive = activation, usual class: activators; 2.8% of 210,000 active; further: % of control where 0% means no effect; nearly all actives have a fitted effect of over 55% in size
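HEK293 cells carry an SMN2 minigene-luciferase reporter in which exon 7 inclusion puts luciferase in frame. Cells were seeded at 2000 cells/well, attached for 10-12 hours, then exposed to compounds for 30-36 hours at 37C before ONE-Glo luminescence.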
Luc counter: counter-screen: inhibitors of Kinase-Glo firefly luciferase; Q27757; 0.28% of 200,000 active; Kinase-Glo luciferase, ATP luminescence, 8 min; Potency, µM (titrated, usually from 38.3 µM), inactives show at the top dose activity change, negative = inhibition, usual class: inhibitors; further: on the % scale 0 is the no-effect control and ±100 the full control effect; nearly all actives have a fitted effect of over 60% in size
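Inhibition of Kinase-Glo luciferase light generation was assessed at 10 uM ATP in pH 7.2 imidazole buffer, with luminescence measured after eight minutes at ambient temperature.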
NPC1 promoter act: activators of NPC1 promoter | Potency, µM (titrated, usually from 9.22 µM), for the others: at the top dose activation, most hits filed as activators | AID 485313 | Huh7 NPC1 promoter luciferase reporter, 24 h | 2.4% of 320,000 active; further: % of control where 0% means no effect; nearly all actives have a fitted effect of over 60% in size
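In 1536-well qHTS, Huh7 cells harboring an NPC1 promoter–luciferase construct received compound for 24 h; activation was quantified by luminescence following luciferase reagent addition.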
FLuc counter: counter-screen for miR-21 project: firefly luciferase inhibitors or activators | purified FLuc, Km substrates, luminescence inhibition | AID 588342 | Potency, µM (doses to about 57.5 µM), inactives show at the top dose activity change, negative = inhibition, actives largely listed as inhibitors | 6.9% of 360,000 active | P08659;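 further: plate controls were vehicle for no effect and reference inhibitor for full effect; nearly all actives have a fitted effect of over 55% in size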
Target sequence (P08659 whole entry, looked up): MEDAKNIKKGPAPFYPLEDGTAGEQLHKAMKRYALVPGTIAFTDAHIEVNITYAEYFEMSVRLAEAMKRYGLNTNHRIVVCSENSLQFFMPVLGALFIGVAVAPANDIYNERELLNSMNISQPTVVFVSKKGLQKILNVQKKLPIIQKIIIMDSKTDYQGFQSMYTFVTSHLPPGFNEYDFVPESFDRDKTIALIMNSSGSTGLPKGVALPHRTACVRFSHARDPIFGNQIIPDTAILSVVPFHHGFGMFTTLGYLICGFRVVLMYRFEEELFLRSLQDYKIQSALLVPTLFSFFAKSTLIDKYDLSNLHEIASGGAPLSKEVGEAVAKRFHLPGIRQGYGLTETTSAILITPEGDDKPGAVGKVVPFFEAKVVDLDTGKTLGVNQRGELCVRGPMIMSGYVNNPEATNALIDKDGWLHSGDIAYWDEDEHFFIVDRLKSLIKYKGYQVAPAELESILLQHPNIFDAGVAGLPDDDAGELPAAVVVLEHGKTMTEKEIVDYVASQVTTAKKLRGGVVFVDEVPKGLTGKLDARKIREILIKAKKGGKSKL
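Biochemical qHTS of compounds, final roughly 60 µM downward over six points, against 10 nM purified firefly luciferase using Km concentrations of substrates (10 uM D-luciferin, 10 uM ATP) in Tris acetate pH 7.5 buffer; luminescence output.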
* marks the source's active call; other numbers are inactive results. The call rests on the fitted dose curve; in most records, active means well fitted curve in the direction sought with a large enough effect; inconclusive means small, poorly fitted or top-dose-only effect, or another doubt; inactive means no such curve, though single readings can be large; an effect the other way counts as inactive or inconclusive. Potency means the concentration at half of the fitted maximal effect.

Results for Cn1c(SCc2ccccc2)nnc1-c1c[nH]c2ccccc12 ?
Rab9 promoter act: inconclusive; SMN2 splice up: inconclusive; Luc counter: 0.7%; NPC1 promoter act: inconclusive; FLuc counter: 16.9µM*

Results for CCC(C)NC(=O)c1sc2nc(C)c(C(=O)Nc3ccc(C)cc3C)c(-c3ccc(Br)cc3)c2c1N (stereo unspecified) ?
SMN2 splice up: 17.3%; FLuc counter: -2.5%

How did O=C(COC(=O)C12CC3CC(CC(O)(C3)C1)C2)Nc1cccc(Br)c1 do in these assays?
Rab9 promoter act: -2.0%; NPC1 promoter act: 1.3%; FLuc counter: 13.5µM*

Results for CSCc1nc2sc(C(=O)Nc3nc(C)cs3)c(C)c2c(=O)[nH]1 ?
Rab9 promoter act: 3.16µM*; SMN2 splice up: 11.2µM*; Luc counter: -6.0%; NPC1 promoter act: inconclusive; FLuc counter: inconclusive

How did Oc1ccccc1/C=N/N1CCCCC1 do in these assays?
Rab9 promoter act: 14.1%; SMN2 splice up: 1.8%; Luc counter: -5.2%; NPC1 promoter act: -0.1%; FLuc counter: 23.9µM*

Results for O=C(O)C1CCN(C(=O)COc2ccc3c(c2)oc(=O)c2ccccc23)CC1 ?
Rab9 promoter act: -1.5%; NPC1 promoter act: 1.5%; FLuc counter: inconclusive

How did Cn1c(=O)c2c(SCC(=O)NCc3ccc(F)cc3)nc(-c3ccccc3Cl)nc2n(C)c1=O do in these assays?
FLuc counter: -0.7%

Results for N/C(=N\OC(=O)c1cccc2ccccc12)c1ccncc1 ?
Rab9 promoter act: -1.5%; NPC1 promoter act: 2.3%; FLuc counter: 23.9µM*

How did CS(=O)(=O)N1CCN(c2ccc(NC(=O)c3ccc(-c4ccc(Cl)cc4)o3)cc2)CC1 do in these assays?
Rab9 promoter act: -12.0%; SMN2 splice up: -11.5%; Luc counter: -0.9%; NPC1 promoter act: -5.7%; FLuc counter: -0.4%

How did Cc1ccsc1/C=N\NC(=O)c1n[nH]c2c1CCC2 do in these assays?
Rab9 promoter act: 0.631µM*; SMN2 splice up: 1.58µM*; Luc counter: 7.08µM*; NPC1 promoter act: 1µM*; FLuc counter: 2.13µM*

Results for Fc1ccccc1Nc1ncnc2c1nc1n2CCCCC1 ?
FLuc counter: 12µM*

How did CCc1cc(C(=O)COc2ccc(F)cc2)c(O)cc1O do in these assays?
Rab9 promoter act: 27.2%; NPC1 promoter act: 3.3%; FLuc counter: inconclusive

How did O=C(CSc1nnc(-c2ccc(Cl)cc2)o1)N1CCc2ccccc21 do in these assays?
SMN2 splice up: 4.9%; FLuc counter: -1.2%

What do the screens show for `CCOc1cc(/C=N/NC(=O)Nc2ccccc2)ccc1O`?
Rab9 promoter act: inconclusive; Luc counter: -4.4%; NPC1 promoter act: 13.9%; FLuc counter: 9.53µM*

Results for Cc1ccc(-n2nnnc2SCC(=O)c2cc(C)n(CC3CCCO3)c2C)cc1 (stereo unspecified) ?
Rab9 promoter act: 15.5%; SMN2 splice up: -27.9%; Luc counter: 1.0%; NPC1 promoter act: 29.9%; FLuc counter: -17.2%

What do the screens show for `CC(=O)O[C@@H]1C(CO[Si](C)(C)C(C)(C)C)=C(Br)C(=O)[C@@H]2O[C@]12C`?
SMN2 splice up: -4.3%; Luc counter: -1.9%

What do the screens show for `CC(C)Sc1nc(N)nc(-c2cccs2)c1C#N`?
Rab9 promoter act: 2.82µM*; SMN2 splice up: 17.8µM*; Luc counter: -0.7%; NPC1 promoter act: inconclusive; FLuc counter: 16.9µM*

Results for CC(=O)C(C)Oc1ccc2c3c(c(=O)oc2c1)CCCCC3 (stereo unspecified) ?
Rab9 promoter act: 2.82µM*; SMN2 splice up: inconclusive; Luc counter: -5.0%; NPC1 promoter act: inconclusive; FLuc counter: 21.3µM*

How did CC(C)C(=O)Nc1ccc(NC(=O)c2ccc([N+](=O)[O-])cc2Cl)cc1 do in these assays?
Rab9 promoter act: -2.3%; SMN2 splice up: -12.4%; Luc counter: -0.6%; NPC1 promoter act: -3.7%; FLuc counter: 2.3%

What do the screens show for `CCOC(=O)CC(=O)CSc1nc2ccccc2c(=O)n1CCc1ccc(S(N)(=O)=O)cc1`?
FLuc counter: 3.1%

How did NNC(=S)NCCc1ccccc1 do in these assays?
Rab9 promoter act: 6.6%; SMN2 splice up: 5.9%; Luc counter: 0.1%; NPC1 promoter act: 5.6%; FLuc counter: -1.0%
